PubChem BioAssay (NCI)
About 83,000 compounds went through this panel and 20% of them were active in at least one assay; those are over-represented in the sample as a whole.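 Percent growth is the endpoint: 0 to 100 indicates growth inhibition (40 means 60% inhibition), 0 means no net growth, and negative values indicate cell death.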 The source made the active and inactive calls. How the source made its calls: active means growth percent below 10; inactive means the rest.

How the values were obtained:
Assay in all cases: NCI-60 one-dose screen, 48 h (100 = growth as untreated, 0 = no growth, -100 = all killed)
Settings in all cases: 10 µM unless noted
[1] = tested on: SR leukemia
[2] = tested on: RPMI-8226 leukemia
[3] = tested on: OVCAR-8 ovarian
[4] = tested on: OVCAR-5 ovarian
[5] = tested on: OVCAR-4 ovarian
[6] = tested on: SK-OV-3 ovarian
[7] = tested on: IGROV1 ovarian
[8] = tested on: OVCAR-3 ovarian
[9] = tested on: NCI/ADR-RES ovarian
[10] = tested on: BT-549 breast
[11] = tested on: MDA-MB-435 melanoma
[12] = tested on: MCF7 breast
[13] = tested on: HCT-116 colon
[14] = tested on: HCC-2998 colon
[15] = tested on: KM12 colon
[16] = tested on: HS 578T breast
[17] = tested on: T-47D breast
[18] = tested on: SW-620 colon

Measured: growth

Cc1nc(Nc2cccnc2)sc1C(=O)/C=C/c1ccc(F)cc1
active: [2] 1.5% | [8] 5.9% | [10] 1.57% | [11] 2.86% | [13] 3.7%
inactive: [1] 18.6% | [3] 21.8% | [4] 56.4% | [5] 63.8% | [6] 71.6% | [7] 29.9% | [9] 38.4% | [12] 14.2% | [14] 83.4% | [15] 11.3%

COc1cc(CNC(=O)CCSc2nc3ccccc3c(=O)n2Cc2cc(OC)c(OC)c(OC)c2)cc(OC)c1OC
active: [11] -28.7%
inactive: [1] 11.1% | [2] 39.2% | [3] 48.2% | [4] 68.3% | [5] 58.9% | [6] 27.3% | [7] 51.3% | [16] 57.4% | [9] 17.4% | [17] 29.3% | [10] 48.3% | [18] 23.9% | [12] 15.4% | [13] 17% | [15] 17.3%

COc1ccc(/C=C/C(=O)OCC(=O)NNC(=O)c2ccccc2)cc1OC
inactive: [1] 71.8% | [2] 79.7% | [3] 102% | [4] 113% | [5] 101% | [6] 113% | [7] 87.8% | [16] 103% | [9] 116% | [17] 101% | [10] 98.6% | [11] 104% | [18] 98.4% | [12] 85.6% | [13] 103% | [14] 127% | [15] 115%

COc1cc(Cn2c(SCCC(=O)Nc3ccc(F)cc3)nc3ccccc3c2=O)cc(OC)c1OC
inactive: [1] 56.7% | [2] 74.9% | [3] 84.1% | [4] 94.1% | [5] 85% | [6] 95% | [7] 77.8% | [16] 86.2% | [17] 77.8% | [10] 92.6% | [11] 106% | [18] 97.9% | [12] 91% | [13] 65.3% | [14] 95.7% | [15] 99.3%

CC(=O)Nc1nc(C(=O)N2N=C(C)/C(=C/c3ccccc3)C2=O)cs1
inactive: [1] 90.7% | [2] 102% | [3] 105% | [4] 99.9% | [5] 110% | [6] 97.6% | [7] 101% | [16] 111% | [9] 110% | [17] 98.6% | [10] 107% | [11] 106% | [18] 107% | [12] 95.9% | [13] 98.3% | [14] 104% | [15] 102%

CC[C@]1(O)C[C@@H]2CN(Cc3c([nH]c4ccccc34)[C@@](C(=O)OC)(c3cc4c(cc3OC)N(C)[C@H]3[C@@](O)(C(=O)OC)[C@H](OC(C)=O)[C@]5(CC)[C@@H]6C[C@@H]6CN6CC[C@]43[C@@H]65)C2)C1
active: [1] 2.3% | [10] -23.1% | [11] -40% | [13] 2.43% | [14] 7.42% | [15] -9.75%
inactive: [2] 48.8% | [3] 11.9% | [4] 51% | [5] 34.9% | [6] 15.2% | [7] 37.2% | [16] 16.8% | [9] 93.8% | [17] 83.3% | [18] 20.6% | [12] 14.8%

COc1cc(NS(C)(=O)=O)ccc1Nc1c2ccc([N+](=O)[O-])cc2nc2c(C)cccc12
active: [2] -19.8% | [7] -2.46% | [17] 1.78% | [14] -1.86% | [15] -29.1%
inactive: [1] 15.6% | [3] 13.7% | [4] 36.8% | [5] 49.1% | [6] 11.2% | [16] 58.4% | [9] 58.6% | [10] 27% | [11] 27.2% | [18] 18.8% | [12] 15.6% | [13] 22.9%

COc1ccc(NC(=O)CSc2nc3ccc(Cl)cc3c(=O)n2-c2ccccc2C(F)(F)F)c(OC)c1OC
inactive: [1] 89.6% | [2] 83.3% | [3] 39.3% | [4] 96.9% | [6] 30.2% | [7] 75.3% | [9] 72.4% | [17] 61.9% | [10] 72.8% | [11] 92.3% | [18] 94% | [12] 78.9% | [13] 70.1% | [14] 99% | [15] 95.7%
active: [5] -4.33%

COc1ccc2c(c1)NC(=O)CN2c1nc(NC2CC2)nc2ccccc12
active: [9] 5.39% | [10] -17% | [11] -36% | [12] 9.56% | [13] 0.461% | [14] 6.95% | [15] 3.45%
inactive: [1] 31.5% | [2] 32.7% | [3] 18.3% | [4] 44% | [5] 40.3% | [6] 23.9% | [7] 24.5% | [16] 26.6% | [18] 23.6%

N#Cc1ncc(-c2ccc(F)c(F)c2F)c(NC2CCCCCC2)n1
inactive: [1] 69.5% | [2] 63.1% | [3] 86.1% | [4] 94.2% | [5] 81.1% | [6] 95.8% | [7] 83.8% | [16] 75.9% | [9] 83.8% | [10] 71% | [11] 96% | [18] 98% | [12] 83.5% | [13] 72.6% | [14] 95.8% | [15] 74%

CCN(CC)CCSc1c2ccc(Cl)cc2nc2ccc(OC)cc12
active: [17] -39.9% | [18] 4.29%
inactive: [1] 12.1% | [2] 72.7% | [3] 88.5% | [4] 103% | [5] 81% | [6] 86.5% | [7] 98.1% | [16] 108% | [9] 105% | [10] 107% | [11] 109% | [12] 33.8% | [13] 50.3% | [14] 97.3% | [15] 99.1%
